# In PubChem BioAssay (NCI):
# About 83,000 compounds went through this panel and 20% of them were active in at least one assay; those are over-represented in the sample as a whole.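 Each cell line was grown in a 96-well plate and treated with one concentration of compound for 48 hours. Values below 10 were considered active.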 Values without a mark were called inactive. Calls of active or inactive are those of the source.
# Key:
# Assay in all cases: NCI-60 one-dose screen, 48 h (100 = growth as untreated, 0 = no growth, -100 = all killed)
# Conditions in all cases: 10 µM unless noted
# T-47D breast = system: T-47D breast
# BT-549 breast = system: BT-549 breast
# MDA-MB-435 melanoma = system: MDA-MB-435 melanoma
# SW-620 colon = system: SW-620 colon
# MCF7 breast = system: MCF7 breast
# HCT-116 colon = system: HCT-116 colon
# HCC-2998 colon = system: HCC-2998 colon
# KM12 colon = system: KM12 colon
Compound,growth (T-47D breast),growth (BT-549 breast),growth (MDA-MB-435 melanoma),growth (SW-620 colon),growth (MCF7 breast),growth (HCT-116 colon),growth (HCC-2998 colon),growth (KM12 colon)
Oc1cc(Cl)ccc1Cc1ccc(Cl)cc1O,29.2%,33.9%,46.2%,81.2%,68.3%,41.7%,88.1%,98.7%
CC(=O)c1ccc2c(c1)CCc1ccccc1-2,97.8%,104%,100%,102%,90.2%,96.6%,109%,109%
CCOc1ccc(C(C[N+](=O)[O-])Sc2ccccc2N)cc1 (configuration not stated),42.8%,-74.9% (active),3.44% (active),-40.4% (active),0.363% (active),-55.6% (active),-82.3% (active),-51.3% (active)
CC1=CC(=O)C=CC1(C)C(Cl)(Cl)Cl (configuration not stated),89.8%,103%,105%,96.7%,92.6%,89.9%,98.6%,108%
O=C1C=CC(=O)N1C1CCCCCCCCCCC1,56.9%,87.5%,82.6%,-27.4% (active),69.8%,0.595% (active),106%,104%
COC(=O)c1nc(=S)[nH]c(C(=O)OC)c1C(=O)c1ccc(Cl)c(Cl)c1,100%,129%,106%,106%,97.4%,106%,113%,112%
O=C(OC12CC3CC(CC(C3)C1)C2)c1ccc(NCc2cc(O)ccc2O)cc1,-70% (active),-81.6% (active),-46% (active),-53.8% (active),6.06% (active),-82.9% (active),-73.6% (active),-60.7% (active)
Nc1ccc(-c2ccc(N)c(S(=O)(=O)O)c2)cc1S(=O)(=O)O,106%,113%,115%,107%,104%,107%,113%,103%
CCCCC(CCc1ccc([N+](=O)[O-])cc1)(C(C)=O)C(=O)OCC (configuration not stated),90%,117%,100%,91.4%,91.1%,92.2%,109%,92%
Cc1ccc2cccc(OC(=O)Nc3cccc(C(F)(F)F)c3)c2n1,47.1%,108%,91.3%,58%,72.2%,38%,87.6%,44.5%
O=C1C=CC(=O)N1c1cccc2c1CCCC2,86.5%,112%,88.5%,99.6%,88.3%,95%,118%,109%
OC(CSc1ccccc1)CN1CCN(c2ccc(Cl)cc2)CC1 (configuration not stated),95.9%,102%,105%,105%,98%,90.2%,95.3%,110%
O=C(CCl)N1c2ccccc2Sc2c1ccc1ccccc21,84.3%,36.9%,80.2%,11.1%,66.8%,16.4%,98.5%,87.2%
C(=N\Nc1ccc2ccccc2n1)/c1ccccn1,18.9%,43.9%,37.5%,23.5%,15.9%,18.4%,17.1%,29.1%
COc1cc(OC)c(/C=C/c2c3ccccc3cc[n+]2C)c(OC)c1,13%,17.8%,2.01% (active),28.2%,12.9%,18.5%,21.8%,6.03% (active)
COC1=CC(=O)c2c(O)c3c(c(O)c2C1=O)CC(C)(O)OC3 (configuration not stated),0.836% (active),28.1%,-95% (active),16.6%,-27.1% (active),-27.6% (active),-20.5% (active),9.83% (active)
CCCOS(=O)(=O)c1ccccc1,109%,129%,101%,101%,111%,107%,102%,103%

Compound,growth (T-47D breast),growth (BT-549 breast),growth (MDA-MB-435 melanoma),growth (SW-620 colon),growth (MCF7 breast),growth (HCT-116 colon),growth (HCC-2998 colon),growth (KM12 colon)
CCCCC(C=O)(C=C=C(C)C)CC (configuration not stated),111%,103%,99.1%,106%,90.9%,106%,109%,109%
Cc1ccc(Nc2ccc(O)c3c2C(=O)c2c(O)ccc(Nc4ccc(C)cc4)c2C3=O)cc1,96.9%,113%,104%,103%,98%,93.5%,113%,112%
O=C1CSC(=S)N1Cc1cccnc1,18.5%,51.7%,37%,17%,10.5%,42.3%,126%,7.96% (active)
Clc1ccc(Cc2nc3ccccc3s2)cc1,79.6%,86.7%,92.5%,101%,77.4%,97.8%,103%,93.2%
COC(=O)[C@]1(C)CCC[C@]2(C)c3ccc(C(C)C)cc3C(=O)[C@@H](Br)[C@@H]12,53.1%,116%,91.8%,86.3%,57.6%,85.3%,106%,104%
CCCCOS(=O)(=O)c1ccccc1,106%,103%,95.8%,110%,102%,108%,117%,109%
Cc1ccc2c(c1)sc(-c1ccc(N(C)C)cc1)[n+]2C,1.38% (active),11.9%,9.68% (active),12.3%,3.8% (active),-8.72% (active),2.49% (active),5.09% (active)
CCCCCCCCCCCC[n+]1ccc(CCCCCCCCC)cc1,-62.3% (active),-27.3% (active),-85.5% (active),-67% (active),-5.44% (active),-91% (active),-79.5% (active),-74.4% (active)
CCCCCCCCCCCC[N+]1(CCCCCCCCCCCC)CCCC(C)C1 (configuration not stated),-78.6% (active),-72.2% (active),-58.7% (active),-65.4% (active),-88.9% (active),-97.2% (active),-96.6% (active),-96.3% (active)
COc1ccc2c(c1OC)OCC(CN(C)C)C2=O (configuration not stated),69.5%,82.4%,96.1%,-78.3% (active),75%,77.6%,105%,96.8%
O=C(Nc1ccc(Cl)c(Cl)c1)OCc1ccco1,38.4%,31.6%,0.451% (active),40.4%,14.8%,26.6%,56.4%,8.03% (active)
CCCCCCC1N=C(N)N=C(N)N1c1cccc(Cl)c1 (configuration not stated),51.8%,25.2%,24.1%,27%,22.4%,16.6%,10.3%,18.6%
COC(=O)c1cc([N+](=O)[O-])cc([N+](=O)[O-])c1Cl,-28.3% (active),117%,81.7%,31.7%,45.1%,-42.8% (active),106%,105%
CN=C(N)N/N=C(\C)c1ccc2c(c1)Cc1ccccc1-2,-65.4% (active),-6.1% (active),-73.1% (active),-88.9% (active),-99.3% (active),-100% (active),-98.5% (active),-79% (active)
CC(=O)C1Cc2ccccc2C1=O (configuration not stated),101%,91.3%,103%,101%,95.4%,103%,108%,102%
C/C(=N\NC(=S)N1CC2CCC(CC2)C1)c1ccccn1,17.4%,30.4%,11.5%,14.3%,13.3%,7.24% (active),29.3%,9.58% (active)
CC/C(=C(/CC)c1ccc(O)cc1)c1ccc(O)cc1,72.4%,64.3%,-18.7% (active),44.6%,26.2%,29.3%,70.2%,44.1%
